The nature of assay [1]: qHTS assay to identify small molecule antagonists of the retinoid-related orphan receptor gamma (ROR-gamma) signaling pathway - cell viability counter screen (AID 1159520). Note: nearly all actives have a fitted effect of over 50% in size. Note: potency is the fitted concentration of half-maximal effect. The method, boiled down:
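Tet-on ROR gamma CHO cells (1,000/well) were plated 4 hr, given compounds in DMSO for 2 hr at 37 C, then induced with 1 uM final doxycycline for 16 hr. Viability was read as ATP by CellTiter-Glo luminescence after 30 min.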
In general terms: In qHTS, concentration-response curves come from the screen itself.

Assay [2] can be described thus: qHTS assay to identify small molecule agonists of the AP-1 signaling pathway - cell viability counter screen (AID 1159525; calls by dose curve; note: nearly all actives have a fitted effect of over 55% in size). The gist of the method:
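ME-180 AP-1-bla, 2500 cells/well, Opti-MEM + 0.5% dialyzed FBS; overnight 37 °C; cpd 15-pt titration, 5 h 37 °C; CellTiter-Glo 30 min RT; luminescence read; normalised to TOAB and DMSO controls.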

Assay [3] in a line: qHTS assay to identify small molecule agonists of the AP-1 signaling pathway (AID 1159526; calls by dose curve; note: potency is the fitted concentration of half-maximal effect).
Assay [4] concerns the target Retinoic acid receptor RXR-alpha (Homo sapiens) (UniProt P19793). Nature of the assay: qHTS assay to identify small molecule agonists of the RXR signaling pathway (AID 1159527; calls by dose curve; note: % is set by controls: 0 for no effect and ±100 for the full control effect; nearly all actives have a fitted effect of over 35% in size). The gist of the method: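 qHTS of the Tox21 10K library in GeneBLAzer RXR-alpha HEK 293T cells carrying a beta-lactamase reporter […]; 16 hr treatment, 9-cis retinoic acid as agonist control, FRET read-out.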

Assay [5] is described as follows: qHTS assay to identify small molecule agonists of the RXR signaling pathway - cell viability counter screen (AID 1159529). Note: nearly all actives have a fitted effect of over 50% in size. Note: potency is the fitted concentration of half-maximal effect. The gist of the method: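 Cell viability is measured by CellTiter-Glo luminescence, 30 min at room temperature, in wells already read for beta-lactamase. Engineered HEK 293T cells (RXR-alpha-UAS-bla) are dosed 16 hr at 37 C. Tetraoctyl ammonium bromide serves as positive control.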

The nature of assay [6]: qHTS assay to identify small molecule antagonists of the retinoid acid receptor (RAR) signaling pathway - cell viability counter screen (AID 1159551). Note: nearly all actives have a fitted effect of over 35% in size. Note: potency is the fitted concentration of half-maximal effect. The method, boiled down:
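Cytotoxicity counter screen in C3RL4 cells: 6 h compound exposure with 1 uM retinol (final), viability from cellular ATP by luminescence.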

A short description of assay [7]: qHTS assay to identify small molecule antagonists of the retinoic acid receptor (RAR) signaling pathway (AID 1159552; note: nearly all actives have a fitted effect of over 50% in size; note: potency is the fitted concentration of half-maximal effect). The method, boiled down:
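Quantitative HTS in C3RL4 RARE-luciferase reporter cells. Compounds were added with 1 uM (final) retinol; luminescence was read after 6 hr.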

Assay [8] deals with Nuclear receptor ROR-gamma (Homo sapiens) (UniProt P51449). Nature of the assay: qHTS assay to identify small molecule antagonists of the retinoid-related orphan receptor gamma (ROR-gamma) signaling pathway (AID 1159521; note: nearly all actives have a fitted effect of over 50% in size; note: potency is the fitted concentration of half-maximal effect). The gist of the method: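 RORγ antagonism is scored from reduced reporter luminescence in Tet-on CHO cells. Induction used 1 uM final doxycycline hyclate for 16 h at 37 C, following a 2 h compound exposure.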

The nature of assay [9]: qHTS assay to identify small molecule agonists of the farnesoid-X-receptor (FXR) signaling pathway - cell viability counter screen (AID 743218). Note: nearly all actives have a fitted effect of over 45% in size. Note: potency is the fitted concentration of half-maximal effect. The gist of the method: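 Cytotoxicity counter-screen run in parallel, same wells: FXR-UAS-bla HEK 293T cells dosed 16 h at 37 C, viability read by CellTiter-Glo luminescence after 30 min at room temperature.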
For assay [10], the target named is Bile acid receptor (Homo sapiens) (UniProt Q96RI1). Put plainly: qHTS assay to identify small molecule agonists of the farnesoid-X-receptor (FXR) signaling pathway (AID 743220; active = well fitted activation curve with a large enough effect in the signal ratio in the repeat runs, not every such curve was filed as active; the % refers to the signal ratio; note: % is set by controls: 0 for no effect and ±100 for the full control effect). The gist of the method: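 Beta-lactamase reporter under UAS control in GeneBLAzer FXR HEK 293T cells (5000/well) measured with LiveBLAzer FRET substrate after 2 h at room temperature. Compound exposure lasted 16 h at 37C.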

Assay [11] has as its target Vitamin D3 receptor (Homo sapiens) (UniProt P11473). Nature of the assay: qHTS assay to identify small molecule agonists of the vitamin D receptor (VDR) signaling pathway (AID 743222; calls by dose curve; note: % is set by controls: 0 for no effect and ±100 for the full control effect). The method, boiled down:
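Quantitative HTS agonist-mode screen: compounds in DMSO were pin-transferred onto VDR-bla cells and incubated 16 h at 37C, 5% CO2. Reporter activity was detected with LiveBLAzer B/G FRET substrate after 2 h at room temperature.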

The nature of assay [12]: qHTS assay to identify small molecule agonists of the vitamin D receptor (VDR) signaling pathway - cell viability counter screen (AID 743224). The method, boiled down: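 Viability is measured in the same wells as the VDR-bla reporter assay: after 16 h compound treatment and 2 h substrate loading, CellTiter-Glo is added and luminescence read 30 min later.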
Assay [13] is described as follows: qHTS assay to identify small molecule antagonists of the vitamin D receptor (VDR) signaling pathway - cell viability counter screen (AID 743225). Note: nearly all actives have a fitted effect of over 50% in size. Note: potency is the fitted concentration of half-maximal effect. The method, boiled down:
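Cells (VDR-UAS-bla HEK 293T) are plated, rested 4 h at 37C, dosed with compound and 3 nM final 1-alpha,25-dihydroxy vitamin D3, and incubated 16 h. Viability is taken from CellTiter-Glo luminescence in the reporter wells.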

The target of assay [14] is Peroxisome proliferator-activated receptor delta (Homo sapiens) (UniProt Q03181). Put plainly: qHTS assay to identify small molecule agonists of the peroxisome proliferator-activated receptor delta (PPARd) signaling pathway (AID 743212; calls by dose curve; note: % is set by controls: 0 for no effect and ±100 for the full control effect). The method, boiled down:
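GeneBLAzer PPARd UAS-bla HEK293H cells (beta-lactamase reporter under UAS control), plated and rested 5 h at 37 C, then exposed to compounds in DMSO at 37 C; LiveBLAzer B/G FRET substrate added, 2 h room temperature, fluorescence read.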

A short description of assay [15]: qHTS assay to identify small molecule antagonists of the peroxisome proliferator-activated receptor delta (PPARd) signaling pathway - cell viability counter screen (AID 743213). The method, boiled down: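 Luminescence from CellTiter-Glo, added after the bla read and incubated 30 min at room temperature, gives viability of HEK293H PPARd-bla cells exposed to compounds for 17 h at 37 C with 300 nM L165041.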

For assay [16], the target named is Bile acid receptor (Homo sapiens) (UniProt Q96RI1). Nature of the assay: qHTS assay to identify small molecule antagonists of the farnesoid-X-receptor (FXR) signaling pathway (AID 743217; active = well fitted inhibition curve with a large enough effect in the signal ratio in the repeat runs, not every such curve was filed as active; the % refers to the signal ratio; note: % is set by controls: 0 for no effect and ±100 for the full control effect). The method, boiled down: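 Antagonist mode against 50 uM (final) chenodeoxycholic acid stimulation in FXR-bla HEK 293T cells, 16 h at 37 °C. Inhibition detected as reduced beta-lactamase activity via LiveBLAzer B/G FRET fluorescence after 2 h at room temperature.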

Assay [17] in a line: qHTS assay to identify small molecule antagonists of the farnesoid-X-receptor (FXR) signaling pathway - cell viability counter screen (AID 743221; active = well fitted cell-killing curve with a large enough effect in the repeat runs, not every such curve was filed as active). The method, boiled down: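 Quantitative HTS of the Tox21 10K library run in parallel with the beta-lactamase reporter read. HEK 293T cells carrying a UAS-driven bla reporter got compound and 50 uM CDCA (final) for 16 h; ATP-based luminescence followed.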

Assay [18] is described as follows: qHTS assay to identify small molecule agonists of the peroxisome proliferator-activated receptor delta (PPARd) signaling pathway - cell viability counter screen (AID 743211). Note: potency is the fitted concentration of half-maximal effect; nearly all actives have a fitted effect of over 55% in size. The method, boiled down:
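Viability of GeneBLAzer PPARd UAS-bla HEK293H cells was assessed after 17 h compound incubation at 37C, using CellTiter-Glo reagent added after the reporter read and luminescence recorded 30 min later.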

Records with an inconclusive call do not appear. Unmarked numbers belong to inactive results. Active and inactive are the calls of the source. Unless noted, calls come from the whole dose curve; as a rule, active = well fitted curve in the direction sought with a large enough effect in the repeat runs; inconclusive = weak or mixed curves; inactive = no such curve, though single readings can be large; an effect the other way counts as inactive or inconclusive.

Sequence of Bile acid receptor (Homo sapiens) (Q96RI1 whole entry, looked up): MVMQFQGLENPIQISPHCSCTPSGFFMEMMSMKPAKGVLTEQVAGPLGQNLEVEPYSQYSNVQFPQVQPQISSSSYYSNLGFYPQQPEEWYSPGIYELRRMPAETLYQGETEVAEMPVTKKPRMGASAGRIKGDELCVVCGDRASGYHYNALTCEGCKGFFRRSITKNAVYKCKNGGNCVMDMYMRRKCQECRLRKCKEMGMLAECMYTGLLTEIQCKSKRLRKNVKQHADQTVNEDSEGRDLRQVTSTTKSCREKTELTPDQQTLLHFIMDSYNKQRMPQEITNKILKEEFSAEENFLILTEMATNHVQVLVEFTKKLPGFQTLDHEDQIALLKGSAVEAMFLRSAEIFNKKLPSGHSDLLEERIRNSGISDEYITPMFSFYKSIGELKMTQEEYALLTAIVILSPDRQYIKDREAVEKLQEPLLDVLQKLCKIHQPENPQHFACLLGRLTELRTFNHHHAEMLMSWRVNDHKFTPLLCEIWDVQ
Sequence of Retinoic acid receptor RXR-alpha (Homo sapiens) (P19793 whole entry, looked up): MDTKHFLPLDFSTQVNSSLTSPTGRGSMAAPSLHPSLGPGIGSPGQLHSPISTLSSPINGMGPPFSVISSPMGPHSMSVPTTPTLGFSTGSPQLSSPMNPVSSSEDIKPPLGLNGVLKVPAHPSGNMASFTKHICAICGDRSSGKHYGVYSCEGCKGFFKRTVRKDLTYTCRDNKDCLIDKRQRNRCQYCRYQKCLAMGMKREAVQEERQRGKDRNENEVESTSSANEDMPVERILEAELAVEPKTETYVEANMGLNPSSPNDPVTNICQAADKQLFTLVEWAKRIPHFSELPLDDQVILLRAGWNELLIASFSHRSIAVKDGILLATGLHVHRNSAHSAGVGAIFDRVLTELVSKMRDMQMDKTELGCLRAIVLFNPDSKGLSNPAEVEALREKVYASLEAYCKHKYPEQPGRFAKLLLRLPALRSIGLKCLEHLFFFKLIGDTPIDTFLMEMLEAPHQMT
Sequence of Vitamin D3 receptor (Homo sapiens) (P11473 whole entry, looked up): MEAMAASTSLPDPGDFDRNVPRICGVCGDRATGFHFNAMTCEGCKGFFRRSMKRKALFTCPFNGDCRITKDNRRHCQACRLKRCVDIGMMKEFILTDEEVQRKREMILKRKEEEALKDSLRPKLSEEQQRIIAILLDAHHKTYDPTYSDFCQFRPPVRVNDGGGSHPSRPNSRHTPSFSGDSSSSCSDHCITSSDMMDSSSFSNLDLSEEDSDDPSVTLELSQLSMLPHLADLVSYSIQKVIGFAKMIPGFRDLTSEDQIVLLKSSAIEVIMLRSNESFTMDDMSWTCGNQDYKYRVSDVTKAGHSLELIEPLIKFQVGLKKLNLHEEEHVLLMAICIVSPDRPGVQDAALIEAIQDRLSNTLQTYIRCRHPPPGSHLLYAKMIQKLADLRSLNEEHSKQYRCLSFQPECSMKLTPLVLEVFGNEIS
Sequence of Peroxisome proliferator-activated receptor delta (Homo sapiens) (Q03181 whole entry, looked up): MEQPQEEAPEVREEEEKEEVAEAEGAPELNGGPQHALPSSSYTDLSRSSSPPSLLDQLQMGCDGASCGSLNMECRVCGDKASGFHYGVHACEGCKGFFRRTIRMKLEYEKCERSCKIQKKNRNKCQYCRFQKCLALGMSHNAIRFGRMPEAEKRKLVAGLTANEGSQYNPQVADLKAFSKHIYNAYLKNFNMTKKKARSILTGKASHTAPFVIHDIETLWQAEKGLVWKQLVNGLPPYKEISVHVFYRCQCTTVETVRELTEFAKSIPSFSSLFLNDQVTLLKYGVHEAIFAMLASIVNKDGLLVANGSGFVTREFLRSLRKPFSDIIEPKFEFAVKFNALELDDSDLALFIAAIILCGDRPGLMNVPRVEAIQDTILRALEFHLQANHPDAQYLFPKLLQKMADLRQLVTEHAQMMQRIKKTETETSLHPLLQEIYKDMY

`COC(=O)c1ccc([N+](=O)[O-])cc1`: the Potency result in assay [1], in assay [2], in [3], in assay [4], in [5] and in assay [6] was “inactive” each time. In addition, in assay [7], the Potency result was “inactive”.
As to `Oc1ccc2c(c1)CCC2`, the Potency result in assay [1], in [2], in assay [3], in assay [4], in [5] and in [6] was “inactive” each time. For the same molecule, the Potency entry in [7] was “inactive”.
For `CCCCCCCCCCCCS(=O)(=O)Cl`, the activity, negative = cytotoxicity in assay [1] is -7.74% [at 19 µM]. Moreover, the activity change, negative = inhibition in assay [8] was 0.574% [at 19 µM]. In addition, the activation in [3] was -7.42% [at 15.8 µM]; in assay [4], -13.1% [at 15.8 µM]. Also, in [6], the activity change, negative = cytotoxicity is 0.197% [at 19 µM]. For the same molecule, the activity, negative = inhibition in assay [7] is -0.011% [at 19 µM].
In the case of `O=C(Nc1ccccc1)c1cc(Cl)ccc1O`, the Potency in [9] is 38.9 µM (active); in assay [12], 12.3 µM (active); in assay [13] it was 12.3 µM (active); in assay [1], 24.3 µM (active); in [8], 12.2 µM (active). Also, the result in assay [10] and in assay [11] was inactive. For the same molecule, the Potency entry in assay [6] and in assay [7] was “inactive” each time.
With `C/C=C/C(=O)OCC(C)C`, the Potency entry in assay [1], in [8], in assay [5], in assay [6] and in [7] was “inactive” in each case. The Potency in assay [3] was 54.9 µM (active).
`CCC(=O)OC/C=C(\C)CCC=C(C)C`: the Potency result in [1], in [8], in assay [3], in assay [4], in [5] and in assay [6] was “inactive” in each case.
As for `COc1cc([C@@H]2c3cc4c(cc3[C@@H](O[C@@H]3O[C@@H]5CO[C@@H](C)O[C@H]5[C@H](O)[C@H]3O)[C@H]3COC(=O)[C@H]23)OCO4)cc(OC)c1O`, the molecule was classed as inactive in assay [14] and in assay [10]. Moreover, the Potency was 21.6 µM (active) in assay [15], 21.6 µM (active) in assay [12], 27 µM (active) in [8] and 67.8 µM (active) in [7]. Also, the Potency entry in assay [16], in assay [9], in assay [17], in assay [13], in assay [1] and in assay [6] was “inactive” each time.
Consider `C=CC(=O)OCC(Br)CBr` (stereo not given), for which the Potency entry in assay [1], in assay [2], in [3], in assay [4], in [5] and in assay [6] was “inactive” in each case. Also, the Potency result in assay [7] was “inactive”.
In the case of `Cn1ccnc1`, the Potency entry in assay [1], in assay [2], in assay [3], in [4], in [5] and in [6] was “inactive” in each case.
For the molecule `CCOC(=O)[C@H](O)[C@@H](O)C(=O)OCC`, the Potency result in assay [1], in [2], in assay [3], in assay [4], in assay [5] and in assay [6] was “inactive” in each case. Moreover, the Potency entry in assay [7] is “inactive”.
Consider `COc1ccc(OC)c(N=Nc2c(O)ccc3ccccc23)c1`, for which the results for the Potency in assay [1] and in [6] were 30.6 µM (active) and 17.2 µM (active), respectively. Also, the Potency result in assay [8] and in [7] was “inactive” throughout.
As for `NCc1cccc(C2CCN(C(=O)c3ccc(C#Cc4ccccc4F)o3)CC2)c1`, the Potency in assay [18] was 21.9 µM (active); in assay [15], 49 µM (active); in assay [9], 34.7 µM (active); in [12], 54.9 µM (active); in assay [13], 34.7 µM (active); in assay [1] it was 43.3 µM (active). Further, the Potency in [8] is 34.4 µM (active); in assay [5], 13.8 µM (active); in assay [6], 68.6 µM (active); in [7], 54.5 µM (active). Further, the molecule was called inactive in assay [10].
Take `Oc1ccc(C2(c3ccc(O)c(C4CCCCC4)c3)CCCCC2)cc1C1CCCCC1`: the Potency was 24.3 µM (active) in [1], 17.2 µM (active) in [8], 19.5 µM (active) in assay [5] and 27.3 µM (active) in [7].
With `CCCCCCCCSCc1cc(C)c(O)c(CSCCCCCCCC)c1`, the Potency entry in [1] and in assay [6] was “inactive” each time. For the same molecule, the Potency in assay [8] was 61.1 µM (active).
Turning to `CCC(O)CO` (stereo not given), the Potency entry in assay [1], in assay [2], in assay [3], in assay [4], in assay [5] and in assay [6] was “inactive” in each case.
Take `CCc1cccc(CC)c1`: the Potency result in assay [1], in assay [2], in assay [3], in assay [4], in assay [5] and in [6] was “inactive” throughout. Moreover, in [7], the Potency result is “inactive”.
`Cc1ccc(C2OC[C@@H]3OC(c4ccc(C)cc4)O[C@H]([C@H](O)CO)[C@@H]3O2)cc1` (stereo not given in full): the Potency result in [1], in assay [2], in [3], in [4], in assay [5] and in assay [6] was “inactive” each time. For the same molecule, in [7], the Potency result was “inactive”.
